Screening data (PubChem)
RORg inh – ROR gamma (mouse) transcription inhibition; P51450; Drosophila S2 Gal4-RORgamma UAS-luciferase reporter, 20 h; actives 5.4% (n = 310,000); Potency, µM (series often up to 53.6 µM), for inactives: at the top dose activity change, negative = inhibition, actives largely listed as inhibitors; note: potency is the fitted concentration of half-maximal effect; % is set by controls: 0 for no effect and ±100 for the full control effect; nearly all actives have a fitted effect of over 60% in size
Target sequence (P51450 whole entry, looked up, the tested form may be a part): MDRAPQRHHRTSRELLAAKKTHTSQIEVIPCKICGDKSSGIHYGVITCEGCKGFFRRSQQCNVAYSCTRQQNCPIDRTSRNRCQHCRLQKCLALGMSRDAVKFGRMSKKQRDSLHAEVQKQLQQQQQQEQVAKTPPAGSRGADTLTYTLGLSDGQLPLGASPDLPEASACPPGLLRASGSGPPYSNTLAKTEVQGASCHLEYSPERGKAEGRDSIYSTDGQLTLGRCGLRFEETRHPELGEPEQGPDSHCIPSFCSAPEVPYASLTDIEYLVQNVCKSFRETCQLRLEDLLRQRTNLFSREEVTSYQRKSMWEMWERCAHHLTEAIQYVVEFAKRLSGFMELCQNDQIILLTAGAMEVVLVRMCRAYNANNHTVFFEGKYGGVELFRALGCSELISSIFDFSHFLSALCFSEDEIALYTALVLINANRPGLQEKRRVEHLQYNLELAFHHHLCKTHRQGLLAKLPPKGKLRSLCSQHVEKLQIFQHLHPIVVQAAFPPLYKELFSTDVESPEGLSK
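Luminescence from a UAS-regulated Photinus luciferase reporter in stably transfected Drosophila Schneider cells is measured; decreased signal marks ROR gamma inhibition. Fusion expression is induced by 700 uM copper sulfate for 20 hr.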
Gal4-VP16 FLuc – counter-screen for ROR gamma inhibitors: Gal4-VP16 reporter | Drosophila S2 Gal4-VP16 UAS-luciferase, luminescence, 20 h | Potency, µM (titrated, usually from 53.6 µM), without a hit: at the highest dose activity, negative = inhibition, hits mostly inhibitors | actives 3.5% (n = 310,000);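 note: Gal4-VP16 expression switched on by copper sulfate through the metallothionein promoter; potency is the fitted concentration of half-maximal effect; % is set by controls: 0 for no effect and ±100 for the full control effect; nearly all actives have a fitted effect of over 50% in size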
MCF10A rereplic – induces DNA re-replication in MCF 10a normal breast cells; MCF 10A DNA re-replication, Hoechst nuclear intensity, 48 h; Potency, µM (doses to about 46.1 µM), for the others: top-dose activity, positive = re-replication, most hits filed as activators; actives 2.9% (n = 350,000); AID 624296; note: potency is the fitted concentration of half-maximal effect; % of control where 0% means no effect; nearly all actives have a fitted effect of over 50% in size
IL1B secr inh – blocks inflammasome-driven IL-1 beta release; THP-1 LPS/ATP IL-1B secretion, AlphaLISA, 16 h; stronger effect = lower value; activity change, % at 57.5 µM; actives 4.7% (n = 360,000); AID 743279; in the data active = activity change below about -50%; inconclusive = mostly about -30% to -49%; note: % is set by controls: 0 for no effect and ±100 for the full control effect
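Secreted IL-1B measured by AlphaLISA bead assay after 16 h compound exposure of THP-1 cells; compounds (final up to 57.5 uM) added 1 h before LPS (250 ng/mL) and ATP (1.25 mM) stimulation; lower signal means less secretion.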
SW480 rerep – induces DNA re-replication in SW480 colon adenocarcinoma cells; actives 1.8% (n = 340,000); Potency, µM (titrated, usually from 46.1 µM), for the others: top-dose re-replication activation, actives largely listed as activators; AID 624297; SW480 DNA re-replication, Hoechst DNA content imaging, 48 h; note: potency is the fitted concentration of half-maximal effect; % of control where 0% means no effect; nearly all actives have a fitted effect of over 55% in size
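Compounds, transferred as 23 nL by pin tool, were incubated with cells for 48 hr; DNA content per nucleus was then quantified by Hoechst staining and fluorescence plate imaging.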
* = called active by the depositor; i = inactive; ? = inconclusive; / = no result given; [ ] = remark or other dose. Most compounds without a hit are left out; they make up all but 11% or so of the library. Unless noted, calls come from the whole dose curve; as a rule, active = well fitted curve in the direction sought with a large enough effect; inconclusive = small, poorly fitted or top-dose-only effect, or another doubt; inactive = no such curve, though single readings can be large; an effect the other way counts as inactive or inconclusive.

SMILES	RORg inh	Gal4-VP16 FLuc	MCF10A rereplic	IL1B secr inh	SW480 rerep
Cc1ccc(C(=O)CCC(=O)N2CCN(C/C=C/c3ccccc3)CC2)cc1	/	/	/	4	/
CN(C)C(=O)CCc1ccc2c3c([nH]c2c1)[C@]1(CCC2CCCC2)[C@@H](C(=O)N2CCOCC2)C[C@H](CC(=O)NCCc2ccccn2)C(=O)N1CC3	/	/	2%	-5	-6%[9.22 µM]
CCCCOc1ccc(/C=N/NC(=S)Nc2cc(C)ccc2C)cc1	6.3µM*	5µM*	21%	2	0%
C[C@H](CO)N1C[C@H](C)[C@@H](CN(C)C(=O)NC2CCCCC2)Oc2c(NS(=O)(=O)c3ccc(F)cc3)cccc2C1=O	/	/	?	13	3%
CCOc1ccccc1C(=O)NCCN1CCC(n2c(=O)[nH]c3ccccc32)CC1	/	/	/	-25	/
C/C(=N\NC(=O)COc1ccccc1)c1ccc(O)cc1	-1%	-21%	0%	-9	-11%
COc1ccc(C)cc1S(=O)(=O)N(CC(=O)NCc1ccc(Cl)cc1)Cc1ccccc1	-16%	-1%	20%	-61*	23%
COc1cccc(C(=O)Nc2ccc(N3CCN(C(=O)c4cccs4)CC3)cc2)c1	1%	3%	13µM*	-87*	5.8µM*
Cn1nnnc1SCCNCc1cc(Cl)ccc1OCc1ccccc1	43%	?	?	-9	14%
CCNc1ncc2nc(C)c(=O)n(CCc3ccccc3)c2n1	-23%	-4%	/	/	/
O=c1c(-c2ccccc2)n[nH]c2ccccc12	-4%	-8%	3%	2	-4%
CC/C(Cc1ccccc1)=N/NC(=O)c1cccc(Br)c1	-31%	-5%	2%	9	?
Cc1c(NC(=O)/C(C#N)=C/c2ccc(-c3cc(Cl)ccc3Cl)o2)c(=O)n(-c2ccccc2)n1C	7%[10 µM]	3%	19%	0	21µM*
O=C1c2ccccc2NC(c2cccc(F)c2)N1Cc1ccccc1 (stereo not given)	-13%	1%	21µM*	?	?
COc1ccc2c(=O)cc(-c3ccncc3)oc2c1OC	/	/	?	-96*	?
COc1ccccc1C(CNC(=O)c1cc(C)nc2ccccc12)N(C)C (stereo not given)	1%	5%	-1%	17	-8%
CCc1ccc(-c2cc(C)no2)cc1S(=O)(=O)N1CCN(c2ccccc2)CC1	-2%	-6%	29%	0	?
N#Cc1cccc(NC(=O)N2CCCC3(CCN(C(=O)c4ccco4)CC3)C2)c1	-3%	17%	/	/	/
CCOc1ccc(C(=O)NCCc2ccccc2)cc1	8.9µM*	8.9µM*	-2%	-24	-4%
CCN(CC)c1ncnc2c1ncn2[C@H]1CN(Cc2cc(OC)c(OC)c(OC)c2)C[C@@H](CO)O1	/	/	/	-12	/
CCNC(=S)NNC(=O)c1cc(C)on1	18µM*	-10%	12%	8	-5%
COC(=O)N/N=C(C)/C=C/c1ccccc1	/	/	-3%	-11	-2%
CCN(CC)C(=O)[C@H]1C[C@H](CC(=O)NCCC2=CCCCC2)C(=O)N2CCc3c([nH]c4ccc(Cl)cc34)[C@]12C	/	/	-2%	-54*	?
CC(=O)c1ccc(N2CCN(Cc3nc(Cc4ccccc4)no3)CC2)cc1	3.5µM*	?	14%	13	-6%
COc1ccc(C(=O)Nc2c(N)nc(SCC(=O)c3ccccc3)[nH]c2=O)cc1	-18%	-5%	-6%	i	-29%
CC(C)CC(=O)NC(=S)Nc1ccc(N2CCOCC2)c(Cl)c1	7.9µM*	?	?	8	24%
Cc1ccc(N(C(C)C(=O)N2CCOCC2)S(C)(=O)=O)cc1C (stereo not given)	9%	4%	-13%	18	23µM*
CCCc1ccc(OCC(O)CN2CCCC2)cc1 (stereo not given)	1%	-2%	15µM*	12	-2%
O=C(c1ccccc1)c1ccc(N2CCN(C(=O)c3cccc(F)c3F)CC2)c(F)c1	?	13µM*	?	-28	13%
Cc1ccc(C(=O)C=CNNC(=O)c2ccccc2)cc1	13µM*	7.1µM*	13%	6	8%
